Each structure is given as a SMILES string. “And” between values parts separate entries of the source, which are not always exact repeats. Equal entries are not always repeated. Records with an inconclusive call do not appear. The source holds several records for some structures; these can differ, active in one and inactive in another. The source made the active and inactive calls. The call rests on the fitted dose curve.
Potency means the concentration at half of the fitted maximal effect.

The assay is described as follows: qHTS assay to identify small molecule agonists of the AP-1 signaling pathway - cell viability counter screen (AID 1159525). Further: nearly all actives have a fitted effect of over 55% in size. The note with it: ME-180 (cervical carcinoma) AP-1-bla cells viability, ATP luminescence, 5 h; series mostly up to 76.8 µM; viability change, negative = cytotoxic: at the top concentration. The source says:
National Center for Advancing Translational Sciences [NCATS]
NIH Chemical Genomics Center [NCGC]
U.S. Environmental Protection Agency [EPA]
National Institutes of Environmental Health Sciences [NIEHS]
National Toxicology Program [NTP]
U.S. Food and Drug Administration [FDA]
Activator protein-1 (AP-1), a transcription factor, plays an important role in tumor genesis by regulating genes involved in cell proliferation, differentiation, apoptosis, and angiogenesis. AP-1 activity is induced by a complex network of signaling pathways that involves extracellular signals, such as growth factors. The AP-1 protein complex formed from c-Fos and c-Jun binding to the AP-1 response element results in transcriptional activation of genes containing such elements within their promoter.
Low molecular weight molecules have been discovered and developed to modulate various components of these signaling pathways, for example, MAP kinase inhibitors. However, many points of pathway modulation remain untested due to the lack of chemical probes making this signaling locus of general interest.
Using a beta-lactamase reporter-gene under control of the AP-1 response element, a cell-based assay [CellSensor(TM) AP-1-bla ME-180 developed by Invitrogen Corp.] was used to measure EGF-induced signaling. The Tox21 10K library compounds were measured for their ability to positively modulate the action of EC50 EGF on reporter gene activity. Compounds were screened in a 15-pt titration series in 1536-well format. The cytotoxicity of the Tox21 compound library against this cell line was tested in parallel by measuring the intra cellular ATP content in the same wells.
Tox21 Assay Protocol Summary:
2500 cells/5uL in Opti-MEM medium containing 0.5% dialyzed FBS, 0.1 mM NEAA, 1 mM sodium pyruvate and 10 mM HEPES was dispensed into 1536-well black wall/clear bottom plates using a Multidrop dispenser and cells were cultured at 37 degrees Celsius overnight. Next day 23 nL of compounds dissolved in DMSO, positive controls or DMSO were delivered to each well using a pin tool. The plates were incubated at 37 degrees Celsius for 5 hours. 1 uL of LiveBLAzerTM B/G FRET substrate (Solution A+B+C+D) was added to each well using a Flying Reagent Dispenser. After incubated at room temperature for 2.5 hours the plates were measured on an EnVision plate reader at Excitation 405nm, Emission1=460nm and Emission 2=530nm. The %Activity was determined from the ratio of 460nm/530nm.
After the plates were read for Beta-Lactamase assay on Envision; 3 ul Cell Titer Glo (Promega) was added to measure the cytotoxicity and the plates were then incubated at RT in dark for 30 min. The luminescence was read on ViewLux (Perkin Elmer, Shelton, CT) using 6 sec exposure. ViewLux data was expressed as relative luminescence units.
For primary data analysis, raw plate reads for each titration point were first normalized relative to […] EGF control (100%) and DMSO only wells (basal, 0%).
For primary data analysis for viability assay, raw plate reads for each titration point were first normalized Tetra n-octyl ammonium bromide control (-100%) and DMSO (control, 100%).
In general terms: qHTS replaces the single test concentration by a dilution series.
Take `COc1ccc(CCN(C)CCCC(C#N)(c2ccc(OC)c(OC)c2)C(C)C)cc1OC` (stereo not given): the Potency result is “inactive”. Consider `CC[C@@H](N)CO`, for which the “viability change, negative = cytotoxic” value was 0.134% (inactive). With `O=C(O)c1cccc(C(=O)O)c1`, the Potency result is “inactive”.

As to `O=C(Cl)c1cccc(C(=O)Cl)c1`, the Potency entry was “inactive”.

For `CNC1(C)C2CCC(C2)C1(C)C` (stereo not given), the “viability change, negative = cytotoxic” value is 4.52% [at 35.3 µM] (inactive). On the same count and under the same terms, to `COc1nc(C)nc(Cl)c1NC1=NCCN1` belongs 6.13% [at 35.3 µM] (inactive). Regarding `Oc1c(Cl)cc(Cl)cc1Sc1cc(Cl)cc(Cl)c1O`, the Potency was 49.1 µM (active) and 49 µM (active) and inactive. As to `O=C(O)CCc1ccccc1`, the “viability change, negative = cytotoxic” value is 2.67% (inactive). For the compound `NC(N)=NC(=O)Cc1c(Cl)cccc1Cl`, the “viability change, negative = cytotoxic” value was 0.275% [at 35.3 µM] (inactive). On to `O=C(O)c1cn(-c2ccc(F)cc2)c2cc(N3CCNCC3)c(F)cc2c1=O`, for which the Potency result is “inactive”. Turning to `O=Nc1ccc(Nc2ccccc2)cc1`, the “viability change, negative = cytotoxic” value is 23.9% (inactive). As to `Cc1cccc(O)c1C`, the Potency entry was “inactive”. As to `O=C(O)CP(=O)(O)O`, the “viability change, negative = cytotoxic” value is -18.5% [at 35.3 µM] (inactive). With `CC(C)(C)NCC(O)COc1ccccc1OCC1CCCO1` (stereo not given), the “viability change, negative = cytotoxic” value was 1.41% [at 35.3 µM] (inactive).

As for `CN(C)c1ccc(C(=C2C=CC(=[N+](C)C)C=C2)c2ccccc2)cc1`, the Potency is 13.8 µM (active) and 23.9 µM (active) and 10.7 µM (active). `CC(=O)Nc1ccc(C(=O)CCl)cc1`: the “viability change, negative = cytotoxic” value was 0.0428% (inactive). With `CNCCC(Oc1ccc(C(F)(F)F)cc1)c1ccccc1` (stereo not given), the Potency result is “inactive”.

As to `CCC(C)(C)C(=O)O[C@H]1C[C@@H](C)C=C2C=C[C@H](C)[C@H](CC[C@@H]3C[C@@H](O)CC(=O)O3)[C@H]21`, the “viability change, negative = cytotoxic” value was 0.4% (inactive). With `Cc1cc(OCCOCC[N+](C)(C)Cc2ccccc2)ccc1C(C)(C)CC(C)(C)C`, the Potency is 34.5 µM (active) and 26.8 µM (active). In the case of `CCCCC(CC)COC(=O)CC(C(=O)OCC(CC)CCCC)S(=O)(=O)O` (stereo not given), the Potency was 42 µM (active) and 49 µM (active). As to `CCCCCCCCCCCC[N+](C)(C)C`, the Potency result was “inactive”. Turning to `CCc1ccc(C(c2ccc(CC)cc2)C(Cl)Cl)cc1`, the “viability change, negative = cytotoxic” value was -10.8% (inactive). The same measure, in the same setting: to `CCCNC(C)C(=O)Nc1ccccc1C` (stereo not given) belongs 8.76% [at 35.3 µM] (inactive). Consider `Cc1ccc(-c2cc(C(F)(F)F)nn2-c2ccc(S(N)(=O)=O)cc2)cc1`, for which the Potency is 48.8 µM (active) and 54.9 µM (active). In the case of `CCC(=O)/C=C/C1C(C)=CCCC1(C)C` (stereo not given), the Potency result is “inactive”. Still for that read-out and setting: to `CCC[C@H](N[C@@H](C)C(=O)N1[C@H](C(=O)O)C[C@@H]2CCCC[C@@H]21)C(=O)OCC` belongs “inactive”. For `CC(C)(C)NCC(O)c1cc(O)cc(O)c1` (stereo not given), the “viability change, negative = cytotoxic” value was 1.3% [at 35.3 µM] (inactive). `CC(COc1ccccc1)N(CCCl)Cc1ccccc1` (stereo not given): the Potency result is “inactive”. In the case of `CCCCCCCCCCCCc1ccccc1O`, the Potency was 13.6 µM (active) and 17.4 µM (active).

As to `c1cc(C(c2ccc(OCC3CO3)cc2)C(c2ccc(OCC3CO3)cc2)c2ccc(OCC3CO3)cc2)ccc1OCC1CO1` (stereo not given), the Potency entry was “inactive”.

On to `c1ccc2c(c1)CCCC2C1=NCCN1` (stereo not given), for which the “viability change, negative = cytotoxic” value was 12% [at 35.3 µM] (inactive). `Cc1ccc(S(=O)(=O)Oc2ccc(N=Nc3ccc(-c4ccc(N=Nc5c(O)ccc6cc(S(=O)(=O)O)cc(S(=O)(=O)O)c56)c(C)c4)cc3C)cc2)cc1`: the “viability change, negative = cytotoxic” value is -11% [at 35.3 µM] (inactive). In the case of `CCn1cc(C(=O)O)c(=O)c2cc(F)c(N3CCNC(C)C3)c(F)c21` (stereo not given), the “viability change, negative = cytotoxic” value was -0.0145% [at 35.3 µM] (inactive).

Consider `Oc1ccc(Cl)cc1Cc1cc(Cl)ccc1O`, for which the Potency was 55.9 µM (active). Take `CC(=O)CC(C)=O`: the “viability change, negative = cytotoxic” value was -11% (inactive). Turning to `CC(C)CCCCCCc1ccc(O)cc1`, the Potency was 25 µM (active) and 49 µM (active). On to `c1ccc2n[nH]nc2c1`, for which the Potency result was “inactive”. Regarding `O=C(OCc1ccccc1)c1ccc(O)cc1`, the Potency entry was “inactive”. With `Nc1ccc2cc3ccccc3cc2c1`, the Potency entry was “inactive”.

For `CCOc1ccc2c(c1)C(C)=CC(C)(C)N2`, the Potency entry is “inactive”.

(Values after PubChem BioAssay (Tox21).)
